In all, about 6,200 compounds went through this assay and about 2,900 (47%) were called active. So high a share suggests a set chosen from earlier hits. The list shows a part of the results. Values without a mark were called inactive. Rule as the data show it: active = inhibition above about 50%; inactive = the rest.

For orientation: inhibition means the change of the read-out against control, counted positive when it falls.

The experiment in a line: Mycobacterium tuberculosis growth inhibition, primary screen (AID 1259343). The settings on record: inhibition: at 10 µM, stronger effect = higher value; outcome: 10 uM.
Regarding `Cc1cc(C)n(CC(O)COc2ccc3c(c2)CCC3)n1` (stereo unspecified), the inhibition was 70.7% (active).

For the compound `O=C(CN1CCCC1=O)Nc1ccc(C23CC4CC(CC(C4)C2)C3)cc1`, the inhibition is 81.6% (active).

Take `CCC(C)[n+]1c(C)cc(C=C2Sc3ccccc3N2CC)cc1C` (stereo unspecified): the inhibition was 84.5% (active).

Take `Cc1nc2sc(C)c(C)n2c(=O)c1NC(=O)c1ccc(-c2ccccc2)cc1`: the inhibition is 34.6%.

With `CC(=O)Nc1cccc(CNc2ccc(Br)cn2)c1`, the inhibition is 2.55%.

For `Cc1ccc(C(C)C)cc1S(=O)(=O)NCc1ccco1`, the inhibition is -19.8%.

In the case of `O=C(Nc1ccc(SC(F)F)cc1)c1ccc(-n2cncn2)cc1`, the inhibition was 52.4% (active).

For the compound `Cc1nc(-c2c[nH]c(C(=O)N(C)C3CCC(C)CC3)c2)cs1` (stereo unspecified), the inhibition was 29.5%.

Turning to `CC(C)(C)c1ccc(-c2n[nH]c(=S)o2)cc1`, the inhibition was 25.8%.

With `COc1cc(NC(=O)c2ccc(CN3CC=CC3)cc2)cc(OC)c1`, the inhibition was 36.1%.

Consider `O=C(NS(=O)(=O)c1ccccc1)c1cccc(Cl)c1`, for which the inhibition was 88.3% (active).

Consider `FC(F)(F)c1cccc(C(OCCN2CCN(Cc3ccco3)CC2)c2ccccc2)c1` (stereo unspecified), for which the inhibition was -3.93%.

Take `N#Cc1sc(-c2cccc(Cl)c2)cc1N`: the inhibition is 42.5%.

Regarding `O=C(Nc1nnc(-c2ccc3c(c2)OCCO3)o1)c1cccc2ccccc12`, the inhibition was 98.7% (active).

Take `Cc1cc(NC(=O)c2csc(-c3ccc(Cl)cc3)n2)n[nH]1`: the inhibition was 74.4% (active).

Turning to `O=C(O)c1cc(Br)ccc1N=Cc1nc(-c2ccc(Cl)cc2)oc1O`, the inhibition was 50.4% (active).

In the case of `CCCCn1c(O)c(C=Nc2cccc(C)c2)c(C)c(C#N)c1=O`, the inhibition is -35.7%.

Take `C=C(C)CN(CC)c1nc(N)c(C#N)c(C(C#N)Cc2ccc(C)cc2)c1C#N` (stereo unspecified): the inhibition was 21.1%.

In the case of `C=CCn1c(-c2ccc(Cl)cc2Cl)csc1=Nc1cccc(O)c1`, the inhibition was -10.5%.

For `Cc1cccc(C2Oc3ccccc3C3CC(c4ccc5c(c4)OCCO5)=NN32)c1` (stereo unspecified), the inhibition is -14.9%.

Turning to `C=CCNC(=S)Nc1ccc(Cl)cc1Cl`, the inhibition was 4.42%.

In the case of `COc1ccc(-c2nn(-c3ccccc3)cc2CN2CCN(c3cnccn3)CC2)c(F)c1`, the inhibition is 62.9% (active).

Regarding `CN1CCC(=C2c3ccccc3Sc3ccccc32)CC1`, the inhibition is 60.1% (active).

In the case of `CCC1CCCCN1C(=O)c1ccc(-c2ccc(F)cc2)s1` (stereo unspecified), the inhibition was 94.5% (active).

Consider `Cc1ccc(Cl)c(OCCCOc2cccc3cccnc23)c1`, for which the inhibition is 71.6% (active).

Regarding `COc1ccc([C@@H]2CC(=O)c3c(O)cc(O)cc3O2)cc1O`, the inhibition is 67.2% (active).

Turning to `O=C1NC(=O)C(=Cc2ccc(F)cc2)S1`, the inhibition is -10.1%.

For `COc1cc(Oc2ccccc2)ccc1N`, the inhibition was 23.5%.

`Cc1ccc(OCC2CN(C(=O)COc3ccc(F)cc3)CCO2)cc1` (stereo unspecified): the inhibition was 82.5% (active).

In the case of `O=S(=O)(CCSc1ccccn1)c1nc2ccccc2s1`, the inhibition was 101% (active).

For the compound `COc1ccc(-c2ccc(NC(=O)c3cccnc3)c(C)c2)c(OC)c1OC`, the inhibition was 40.8%.

For the compound `N#CCOc1ccc(CNc2ncc(Br)cn2)cc1`, the inhibition is 33.8%.

On to `CN1/C(=C/C(=O)Nc2ccc(Cl)cc2)C(C)(C)c2ccccc21`, for which the inhibition was 1.72%.

As for `CCNc1nc(C(=O)N(C)Cc2ccc(Br)o2)cs1`, the inhibition is 8.37%.

As to `CC(C)c1cccc(OCCOc2cccc3cccnc23)c1`, the inhibition is 58.4% (active).

Turning to `COc1cccc(-c2ccc(NC(=O)C3CCCN(Cc4cccc(O)c4)C3)cc2)c1` (stereo unspecified), the inhibition was 70.1% (active).

As for `c1ccc(-c2cc(CSc3nnnn3C3CC3)no2)cc1`, the inhibition was 84.1% (active).

With `CC1N(C)c2ccc(C=C(C#N)C#N)cc2C1(C)C` (stereo unspecified), the inhibition was -15.1%.

With `CC1(C)Oc2ccc(NC(=O)c3ccnc(NC4CC4)c3)cc2O1`, the inhibition is -11.8%.

On to `OCC(O)Cn1c2ccc(Br)cc2c2cc(Br)cc(Br)c21` (stereo unspecified), for which the inhibition was 17.8%.

Take `Cc1cc(=O)[nH]c(-n2nc(-c3cccs3)cc2NC(=O)C2CCCCC2)n1`: the inhibition was 100% (active).

Regarding `CC(C)CC(=O)Nc1nnc(C(C)(C)C)s1`, the inhibition is 17.4%.

In the case of `COCCCNc1nccc2[nH]c(-c3cccc(C(C)C)c3)nc12`, the inhibition is 78.4% (active).

On to `COc1cccc(NC(=O)N2CCC(Cc3ccc(F)cc3)CC2)c1`, for which the inhibition was 47.7%.

As to `CCc1cc(OCCCCn2cnc3ccccc3c2=O)ccc1Cl`, the inhibition was 64.6% (active).

With `O=C(O)c1cnc(/C=C/c2cnn(-c3ccc(Cl)cc3)c2)s1`, the inhibition is 62.2% (active).

Consider `CN(Cc1nc(-c2ccc(C(F)(F)F)cc2)no1)CC(O)c1ccccc1` (stereo unspecified), for which the inhibition is 84.5% (active).

Turning to `O=S(=O)(Nc1ccccc1I)c1ccc(C(F)(F)F)cc1`, the inhibition is 41.5%.

For `C=CCN(C(=O)c1ccc(-c2ccc3c(c2)OCCO3)s1)C1CCCCC1`, the inhibition was 45.7%.

Turning to `CCOc1ccc(/C=N\Nc2nc(-c3ccc(OC)c(OC)c3)cs2)cc1`, the inhibition is 79.8% (active).

For the compound `CCOc1ccc(C(=O)Nc2cc(C)nn2-c2nc(C)cc(=O)[nH]2)cc1`, the inhibition is 102% (active).

`CCc1c(C)nc(-c2ccc(C(F)(F)F)cc2)nc1N1CCNCC1`: the inhibition was 61.7% (active).

Regarding `CCc1ccc(N2C(=O)C3N=NN(Cc4ccccc4)C3C2=O)cc1` (stereo unspecified), the inhibition was 93.5% (active).

For `Cc1nc(-c2ccc(NC(=O)C3CCOCC3)cc2)co1`, the inhibition was 88.5% (active).

On to `Cc1nc(N)sc1N=Nc1cccc2ccccc12`, for which the inhibition is 4.08%.

As for `C=CCNC(=S)Nc1ccc(Cl)cc1F`, the inhibition is 35.1%.

On to `O=C(c1ccc2nonc2c1)N1CCCC2(CCCc3ccccc32)C1` (stereo unspecified), for which the inhibition is 23.2%.

`CCS(=O)(=O)Oc1ccc(CN(C(=O)c2cccc([N+](=O)[O-])c2)C(C)C)cc1`: the inhibition was -14.5%.

With `COc1ccccc1-c1noc(CSc2nnc(-c3ccc4c(c3)OCO4)o2)n1`, the inhibition was 99% (active).

Take `Cn1c(=NN=Cc2ccccc2C(F)(F)F)sc2ccccc21`: the inhibition was -39.7%.

On to `N#Cc1ccc([N+](=O)[O-])c(O)c1`, for which the inhibition was 77.2% (active).

In the case of `CC(C)c1ccc(Nc2nnc(SCCO)s2)cc1`, the inhibition is 25.5%.

Take `O=C(NCCC(=O)N1CCCC1)c1ccc(-c2ccc(Cl)cc2)o1`: the inhibition was 86.7% (active).

Regarding `CCc1cccc(N2CCC(NC(=O)Nc3nccs3)CC2)c1`, the inhibition was 51.4% (active).

On to `Cc1ccc(C)c(OCCN(C)Cc2nc3ccccc3n2C)c1`, for which the inhibition is 83.1% (active).

In the case of `FC(F)Oc1ccc(-c2n[nH]c(=S)n2N=Cc2ccc3c(c2)OCCO3)cc1`, the inhibition is 85.8% (active).

Take `O=C(Nc1cccc(-c2cccc(F)c2)c1)C1CCN(Cc2cccc3cnccc23)CC1`: the inhibition is 75.2% (active).

Consider `O=C(c1ccc2c(c1)OCCO2)N1CCOC(CCc2ccccc2)C1` (stereo unspecified), for which the inhibition was 39.8%.

In the case of `CC(CCc1ccccc1)N=c1c([N+](=O)[O-])nn(-c2ccccc2)n1O` (stereo unspecified), the inhibition is 102% (active).

As for `CCS(=O)(=O)N1CCc2cc(-c3csc(-c4ccc(O)cc4)n3)ccc21`, the inhibition was 11.5%.

Regarding `Fc1ccccc1Cc1noc(CN2CCCN(Cc3ccccc3F)CC2)n1`, the inhibition is 34%.

Regarding `CSCCC(=O)N1CCC(C(=O)Nc2cccc(-c3cccc(Cl)c3)c2)CC1`, the inhibition is 88% (active).

As to `Cc1ccc(CC(=O)Nc2ccccc2OC2CCCC2)s1`, the inhibition is 10.8%.

On to `COC(=O)c1c(N)sc2c1CCC(C(C)(C)C)C2` (stereo unspecified), for which the inhibition is -34.2%.

For the compound `c1csc(-c2noc(CN3CCc4sccc4C3)n2)c1`, the inhibition is 46.9%.

Take `O=[N+]([O-])c1ccc(N2CCCCC2)cc1`: the inhibition is 48.6%.

As for `O=C(OCC(=O)N(C1CCCCC1)C1CCCCC1)c1ccc([N+](=O)[O-])o1`, the inhibition is -1.53%.

In the case of `Cc1ccc(-c2nc(COC(=O)c3cc(Cl)c[nH]3)cs2)cc1`, the inhibition was 34.1%.

As to `CN(Cc1ccccc1)c1ncnc(Oc2ccc3c(c2)OCO3)c1N`, the inhibition was 28%.

Turning to `O=C(Cc1coc(-c2ccccc2)n1)NC1CCCC1`, the inhibition was 21.1%.

`N#Cc1ccc(CNc2ccccc2Br)cc1`: the inhibition was 49.2%.

Consider `CCCCc1ccc(N2C(N)=CS/C2=C(/C#N)S(=O)(=O)c2ccccc2)cc1`, for which the inhibition was 89.6% (active).

With `CN(Cc1cccc(Cl)c1)C(=O)NCc1cc(F)cc(F)c1`, the inhibition was 72.5% (active).

In the case of `Cc1cc(N2CCNCC2)nc(-c2cccc(C(F)(F)F)c2)n1`, the inhibition was 94.4% (active).

Regarding `C/C(=C\c1cc(Cl)ccc1O)CN1CCN(c2ncc(F)cn2)CC1`, the inhibition is 37.7%.

`Cc1cccc(NC(=O)c2cc(Oc3ccc([N+](=O)[O-])cc3F)n(C)n2)c1`: the inhibition was 35.6%.

With `COc1ccc(CCNc2ncnc3[nH]ncc23)cc1`, the inhibition is 8.19%.

On to `O=S(=O)(Nc1ccc(Br)cn1)c1ccc(Cl)cc1`, for which the inhibition is 77.7% (active).

For `Cc1ccccc1Cn1nc(-c2ccc3c(c2)OCO3)ccc1=O`, the inhibition is 91.3% (active).

`C=CCSc1nnc2c3ccccc3n(CC=C)c2n1`: the inhibition was 28.1%.

As to `Cc1nc(N2CCCC(C)C2)c2cnn(-c3ccc(F)cc3)c2n1` (stereo unspecified), the inhibition is 23.5%.

Turning to `Fc1ccc(C=Cc2ccc3ccccc3n2)cc1`, the inhibition is 32.5%.

Consider `COc1cccc(Cc2nsc(Oc3ccc(CC(=O)O)cc3)n2)c1`, for which the inhibition is 88.3% (active).

As to `CCc1c(C)nc(-n2nc(C)cc2NC(=O)c2cccc3ccccc23)[nH]c1=O`, the inhibition was 100% (active).

Regarding `COc1cccc(-c2ccc(=O)n(Cc3cccc(F)c3)n2)c1`, the inhibition is 22.1%.

With `N#CC(c1ccccc1)c1cnn(-c2ccccc2)c(=O)c1Cl` (stereo unspecified), the inhibition is 101% (active).

For the compound `OCC1(CO)COC(c2ccccc2)=N1`, the inhibition is 56.2% (active).

Regarding `CCc1ccc(S(=O)(=O)c2cnc3ccc(C)cc3c2N2CCC3(CC2)OCCO3)cc1`, the inhibition was 67.2% (active).

Consider `CC(C(=O)Nc1ccccc1Cl)N1CCCC1c1ccsc1` (stereo unspecified), for which the inhibition was 3.58%.

As for `CCn1cc(CN2CCC(C(=O)Nc3ccc(Oc4ccccc4F)cc3)CC2)cn1`, the inhibition result was “inactive”.

As for `Cc1nc(-c2ccccn2)[nH]c(=O)c1CC(=O)N1CCc2ccccc2C1`, the inhibition was 67.7% (active).

As to `CC(C)(Oc1ccc(Cl)cc1)C(=O)NCc1ccoc1`, the inhibition is 24.1%.

As to `c1coc(-c2nnc(SCc3nnc(-c4cccs4)o3)o2)c1`, the inhibition is -25.9%.

For `Cc1ccc(NC(=O)CCC2CCCO2)cc1Cl` (stereo unspecified), the inhibition is 96.2% (active).

For the compound `O=C(O)CC1SC(=NN=C2c3ccccc3-c3ccccc32)NC1=O` (stereo unspecified), the inhibition was 24.2%.

Turning to `Cc1ccc2cccc(OCCCOc3ccc(C)c(C)c3)c2n1`, the inhibition is -21.9%.
